Only a selection was taken, and hits are over-represented in it overall.
HT1080NT lethal: kills 2HG-producing HT-1080-NT fibrosarcoma cells | HT-1080-NT fibrosarcoma viability, CellTiter-Glo ATP luminescence, 48 h | Potency, µM (series often up to 46.1 µM), for inactives: at the top dose activity, negative = less viability, most hits filed as cytotoxic | 1.6% of 360,000 active;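 note: NT is the 2HG producing partner of a matched IDH1 knockdown line; potency is the fitted concentration of half-maximal effect; 0% = DMSO-treated cells and -100% = media-only wells without cells; nearly all actives have a fitted effect of over 55% in size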
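HT-1080-NT; 750 cells/well; 5% FBS RPMI; 48 h compound, 37 degrees C; CellTiter-Glo luminescence; curve fitting and curve-class assignment.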
HT1080 IDH1KD tx: toxicity to HT-1080 IDH1 knockdown cells (counter line); HT-1080 IDH1 knockdown viability, ATP luminescence, 48 h; Potency, µM (titrated, usually from 46.1 µM), for the others: at the top dose activity, negative = toxicity, most hits filed as cytotoxic; 2% of 360,000 active;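 note: potency is the fitted concentration of half-maximal effect; 0% = DMSO wells and -100% = cell-free medium wells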
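Viability of IDH1-knockdown HT-1080 fibrosarcoma cells was assessed by CellTiter-Glo after 48 h at 37 °C with titrated compound; concentration-effect curves were classified by fit quality and response size.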
IL-1B inflam inh: blocks inflammasome-driven IL-1 beta release; THP-1 LPS/ATP IL-1B secretion, AlphaLISA, 16 h; hits give low values; activity change, % at 57.5 µM; 4.7% of 360,000 active; in the data active = activity change below about -50%; inconclusive = mostly about -30% to -49%
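THP-1 cells pretreated 1 hr with compounds (up to 57.5 uM final), then stimulated with LPS (250 ng/mL final) plus ATP (1.25 mM final); secreted IL-1B measured by AlphaLISA after 16 hr, decreased signal indicating inhibition.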
DT40 TDP1 no CPT: qHTS for Inhibitors of human tyrosyl-DNA phosphodiesterase 1 (TDP1): qHTS in cells in absence of CPT; DT40 Tdp1-/- hTDP1 cells, no CPT, ATP luminescence, 48 h; Potency, µM (doses to about 46.2 µM), for inactives: at the top dose activity change, negative = growth inhibition, hits mostly inhibitors; 15% of 420,000 active; AID 686978, 2013; note: potency is the fitted concentration of half-maximal effect; nearly all actives have a fitted effect of over 55% in size
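Chicken DT40 Tdp1-/- cells complemented with human TDP1, screened without camptothecin (DMSO vehicle only), 400 cells/well. Compounds pin-transferred, cells incubated at 37 °C for at least 48 hr. Growth read as ATP-dependent luminescence (CellTiter-Glo, 30 min at RT).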
12-LOX inh: ALOX12 (human) lipoxygenase inhibition; purified 12hLO, xylenol orange hydroperoxide absorbance; Potency, µM (highest dose often 108 µM), for the others: top-dose activity change, negative = inhibition, most hits filed as inhibitors; 1.1% of 580,000 active; AID 1671190; note: potency is the fitted concentration of half-maximal effect
Target sequence (P18054 whole entry, looked up): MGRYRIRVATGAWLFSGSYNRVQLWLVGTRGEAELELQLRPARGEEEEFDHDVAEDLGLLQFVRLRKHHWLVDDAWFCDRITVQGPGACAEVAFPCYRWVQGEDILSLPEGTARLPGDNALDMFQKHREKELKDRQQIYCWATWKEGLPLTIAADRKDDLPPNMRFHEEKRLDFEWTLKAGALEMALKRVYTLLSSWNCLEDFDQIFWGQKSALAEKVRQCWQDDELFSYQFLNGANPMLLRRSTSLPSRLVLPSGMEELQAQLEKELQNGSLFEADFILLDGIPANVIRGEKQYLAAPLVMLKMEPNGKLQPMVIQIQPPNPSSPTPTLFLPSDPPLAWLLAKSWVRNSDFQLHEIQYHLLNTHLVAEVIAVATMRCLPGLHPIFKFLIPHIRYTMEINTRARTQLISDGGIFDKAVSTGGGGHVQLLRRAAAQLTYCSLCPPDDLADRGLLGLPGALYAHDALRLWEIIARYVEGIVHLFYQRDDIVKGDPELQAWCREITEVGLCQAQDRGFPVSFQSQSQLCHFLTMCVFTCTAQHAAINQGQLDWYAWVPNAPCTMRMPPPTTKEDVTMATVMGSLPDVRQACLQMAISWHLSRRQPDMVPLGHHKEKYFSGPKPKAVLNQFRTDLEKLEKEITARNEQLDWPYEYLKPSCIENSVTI
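Hydroperoxide product was detected by ferrous iron/xylenol orange as the 573 to 405 nm absorbance ratio. Arachidonic acid at 40 uM (final) was turned over for 30 min at room temperature by 150 nM human 12hLO, pH 7.0 Hepes buffer, after 15 min compound preincubation.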
TDP1 cell CPT: DT40-hTDP1 cell growth loss with CPT; 12% of 420,000 active; Potency, µM (titrated, usually from 46.2 µM), for inactives: top-dose activity change, negative = growth inhibition, actives largely listed as inhibitors; chicken DT40 Tdp1-/-;hTDP1 cells + 20 nM CPT, ATP luminescence, 48 h; note: potency is the fitted concentration of half-maximal effect; nearly all actives have a fitted effect of over 55% in size
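Chicken DT40 Tdp1-/- cells complemented with human TDP1, 400 cells/well, exposed to compounds plus 20 nM camptothecin for at least 48 h at 37 C; viability read as ATP content by CellTiter-Glo luminescence.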
Active calls of the source: *; ? = inconclusive; . = no result shown; [ ] = dose if it differs, or a comment. Unless noted, calls come from the whole dose curve; as a rule, active = well fitted curve in the direction sought with a large enough effect; inconclusive = small, poorly fitted or top-dose-only effect, or another doubt; inactive = no such curve, though single readings can be large; an effect the other way counts as inactive or inconclusive. Unless noted, % is set by controls: 0 for no effect and ±100 for the full control effect.

SMILES	HT1080NT lethal	HT1080 IDH1KD tx	IL-1B inflam inh	DT40 TDP1 no CPT	12-LOX inh	TDP1 cell CPT
COc1ccc(C(=O)CN2C(=O)N(c3cc(C)cc(C)c3)S(=O)(=O)c3ccccc32)cc1	.	.	.	?	-19%	?
COc1cccc(CC(=O)NCc2cc(N3CCOCC3)ncn2)c1	.	.	.	.	66%	.
O=C(Cc1ccccc1)NC(NC(=S)Nc1cc(Cl)ccc1Cl)C(Cl)(Cl)Cl (stereo not drawn)	-14%	-24%	24	23µM*	4%	-26%
O=C(NCCC1=CCCCC1)c1ccc(N2CC3CC(C2)[C@H]2CCCC(=O)N2C3)nc1 (stereo partly drawn)	.	.	.	.	35%	.
Cc1noc(C)c1S(=O)(=O)N1CCC(C(=O)N2CCN(c3ccc(Cl)cc3)CC2)CC1	-6%	-15%	-27	?	0%	?
O=C(N[C@@H]1CN(Cc2ccc(F)cc2F)C[C@H]1CO)c1ccccc1	.	.	.	.	28µM*	.
COc1cc2c(cc1OC)-c1nnc(-c3cccs3)n1C1(CCCC1)C2	0%	0%	2	21µM*	-16%	21µM*
CCCOc1nc2ccccc2nc1N1CCC(C(=O)NCc2ccc(Cl)cc2)CC1	.	.	.	.	3%	.
O=C(NNC(=O)c1ccccc1OCCOc1ccccc1)c1cccc(F)c1	.	.	.	.	5%	.
C/C(=N\NC(=O)c1ccc(NS(=O)(=O)c2cccs2)cc1)c1cccs1	2%	2%	-52*	-15%	10%	18%
COc1ccc(/C=C2/SC(=S)N(n3c(C)ccc3C)C2=O)cc1	5%	-1%	-8	15µM*	-12%	?
CC(C)c1ccc([C@@H]2O[C@H](C)CC3=C2C(=O)OC(C)(C)O3)cc1	2%	7%	0	?	?	-19%
COCC1CN(C2CCC2)CC12CCN(C(=O)CC1CCCC1)CC2 (stereo not drawn)	.	.	.	.	62%	.
CCOc1ccc(CNC(=O)C2CCN(c3nnc(C)c4c(C)n(-c5ccc(C)cc5)nc34)CC2)cc1	-8%	0%	-99*	23µM*	-15%	8.2µM*
Cc1cc(C)c(C2=NOC3c4ccccc4OCC23)c(C)c1 (stereo not drawn)	.	.	.	.	1%	.
CC(=O)Nc1nn(C)c2nc3cc(C)ccc3cc12	0%	-1%	-1	?	?	?
Cc1ccccc1CCNC(=O)CCn1nc(C)c2c(C)n(-c3ccccc3)nc2c1=O	3%	4%	-23	-2%	4%	?
Cc1ccc(NCc2nnc(SCC(=O)N3c4ccccc4Sc4ccccc43)o2)c(C)c1	3%	-1%	-16	?	?	?
O=[N+]([O-])c1nn(-c2ccc3c(c2)OCCO3)n(O)c1=NCc1ccccc1Cl	8%	?	-20	?	3%	-28%
COc1ccc2[nH]c(C)c(CCNc3ccc(C(F)(F)F)cc3[N+](=O)[O-])c2c1	-5%	-4%	?	29µM*	-5%	?
Cc1coc(C)c1C(=O)CC1(O)C(=O)N(Cc2ccccc2)c2ccccc21 (stereo not drawn)	-8%	-6%	-16	23µM*	?	16µM*
CC(C)[C@H](NC(=O)c1ccccc1)C(=O)OCc1nnc(-c2ccccc2)o1	15%	27%	34	23µM*	-7%	?
COc1ccc(-c2ccc(NS(=O)(=O)c3ccccc3Cl)cc2)nn1	.	.	.	18µM*	?	21µM*

High-throughput results deposited in PubChem BioAssay by National Center for Advancing Translational Sciences (NCATS).
